Measurements reported in PubChem BioAssay (NCATS).
Inconclusive results are not listed. Active and inactive are the calls of the source. The call rests on the fitted dose curve; in most records, active means well fitted activation curve with a large enough effect; inconclusive means small, poorly fitted or top-dose-only effect; inactive means no such curve, though single readings can be large or run the other way.
Potency means the concentration at half of the fitted maximal effect.

The compounds below were run against Cellular tumor antigen p53 (Homo sapiens) (UniProt P04637) (assay: Primary qHTS for small molecule compounds that upregulate eGFP-tagged delta133p53alpha (in N-terminal) cells. (AID 2060322; further: nearly all actives have a fitted effect of over 75% in size;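 on activation: series mostly up to about 56 µM; 0% = DMSO vehicle and 100% = reference activator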)). Details: NCI-H358 eGFP-delta133p53alpha fluorescence, 24 h; activation: active compounds read high.
Sequence of Cellular tumor antigen p53 (Homo sapiens) (P04637 whole entry, looked up): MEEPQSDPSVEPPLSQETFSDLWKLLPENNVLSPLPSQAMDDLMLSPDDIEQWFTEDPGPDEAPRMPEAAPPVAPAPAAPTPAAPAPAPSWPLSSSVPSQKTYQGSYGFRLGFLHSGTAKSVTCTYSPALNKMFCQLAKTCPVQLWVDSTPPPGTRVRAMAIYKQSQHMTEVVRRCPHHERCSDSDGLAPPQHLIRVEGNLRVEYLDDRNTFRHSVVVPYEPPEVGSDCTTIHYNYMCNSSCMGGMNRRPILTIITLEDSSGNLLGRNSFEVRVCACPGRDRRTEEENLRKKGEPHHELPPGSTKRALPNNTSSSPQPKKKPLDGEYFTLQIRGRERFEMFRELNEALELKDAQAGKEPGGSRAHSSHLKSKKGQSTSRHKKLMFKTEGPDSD
In short: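 NCI-H358 cells pre-induced 24 h with 10 ng/ml doxycycline to express N-terminal eGFP-delta133p53alpha, then dosed 24 h at 37C without doxycycline; fixed, Hoechst-stained, GFP intensity by laser scanning cytometry, normalized to DMSO (0%) and 57.5 uM 5-azacytidine (100%).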
For `C[C@H]1[C@H](NC(=O)/C(=N/OC(C)(C)C(=O)O)c2csc(N)n2)C(=O)N1S(=O)(=O)O` (stereo in doubt), the activation was 5.08% (inactive).
For `CCOC(=O)c1ccccc1O`, the activation was -2.51% (inactive).
`COc1ccc2ccc(=O)oc2c1CC=C(C)C` was tested, and the activation was -15% (inactive).
With `CCC(=O)Nc1ccc(O)cc1` the activation was -18.6% (inactive).
In the case of `CCCc1ncc(C(=O)O)s1`, the activation is reported as -8.37% (inactive).
`Nc1ccc(C(=O)N2CC3CC(CN(Cc4ccccc4)C3)C2)cc1` was tested, and the activation was -6.21% (inactive).
In the case of `COc1cc2c(NC3CCN(C)CC3)nc(N3CCCN(C)CC3)nc2cc1OCc1ccccc1`, the activation is reported as 30.2% (inactive).
`O=C1C(CCC(O)c2ccc(F)cc2)C(c2ccc(O)cc2)N1c1ccc(F)cc1` (stereo not given) was tested, and the activation was -15.6% (inactive).
With `C[C@@H]1CCN(C(=O)CC#N)C[C@H]1N(C)c1ncnc2[nH]ccc12` the activation was -11.8% (inactive).
`CCCCCCCCCCCCCCCCCCNC(=O)OC1CCN(C(=O)OC[C@H](COC(=O)N(Cc2cccc[n+]2CC)C(=O)c2ccccc2OC)OC)CC1` was tested, and the activation was 1.67% (inactive).
In the case of `CC(=O)Nc1ccc(CC(=O)O)cc1`, the activation is reported as 6.21% (inactive).
With `Cc1cc(O)c(C)c(C)c1O` the activation was 17.5% (inactive).
With `C[C@@H]1CC[C@@]2(OC1)O[C@H]1C[C@H]3[C@@H]4CC[C@H]5C[C@@H](O)CC[C@]5(C)[C@H]4CC(=O)[C@]3(C)[C@H]1[C@@H]2C` the activation was -17.6% (inactive).
`COc1c(C)c2c(c(O)c1CC=C(C)CCC(=O)OCCN1CCOCC1)C(=O)OC2` was tested, and the activation was 13.4% (inactive).
For `O=C(N/N=C/c1ccc([N+](=O)[O-])o1)c1ccc(O)cc1`, the activation was 24.3% (inactive).
In the case of `O=c1[nH]c(=O)n([C@H]2O[C@H](CO)[C@@H](O)[C@@H]2O)cc1/C=C\Br`, the activation is reported as 3.35% (inactive).
In the case of `O=c1ccn([C@@H]2O[C@H](CO)[C@H](O)[C@H]2O)c(=O)[nH]1`, the activation is reported as 8.95% (inactive).
With `Cc1cc(=O)oc2cc(O[C@@H]3SC[C@@H](O)[C@H](O)[C@H]3O)ccc12` the activation was 23.2% (inactive).
`O=C(Nc1ccc(C(=O)O)c(O)c1)c1ccccc1` was tested, and the activation was -30.1% (inactive).
For `CN(C)CCOC(c1ccc(Cl)cc1)c1ccccn1` (stereo not given), the activation was 15.3% (inactive).
For `Clc1ccccc1-c1nc(-c2ccncc2)no1`, the activation was 11.7% (inactive).
`O=C(O)CN1C(=O)c2cccc3cccc(c23)C1=O` was tested, and the activation was -6.69% (inactive).
For `CC1(C)[C@H](O[C@H]2O[C@H](C(=O)O)[C@@H](O)[C@H](O)[C@H]2O[C@@H]2O[C@H](C(=O)O)[C@@H](O)[C@H](O)[C@H]2O)CC[C@@]2(C)[C@H]1CC[C@]1(C)[C@H]2C(=O)C=C2[C@H]3C[C@@](C)(C(=O)O)CC[C@]3(C)CC[C@]21C`, the activation was -5.71% (inactive).
`C[C@@H]1CC=CC=CC=CC=C[C@@H](O[C@@H]2O[C@H](C)[C@@H](O)[C@H](N)[C@H]2O)C[C@@H]2O[C@](O)(C[C@@H](O)C[C@@H]3O[C@@H]3C=CC(=O)O1)C[C@H](O)[C@@H]2C(=O)O` was tested, and the activation was -2.86% (inactive).
For `C[C@H](NCc1ccc2c(c1)nc(NC(=O)c1ccc(-c3cn[nH]c3)s1)n2CCc1ccccc1)C(C)(C)C`, the Potency was 6.11 µM (active).
`COc1ccc(CN(CCN(C)C)c2ncccn2)cc1` was tested, and the activation was 5.08% (inactive).
With `NS(=O)(=O)c1cc2c(cc1Cl)NC(CC1CCCC1)NS2(=O)=O` (stereo not given) the activation was 11.9% (inactive).
`FC1(F)C(F)(F)C(F)(F)C2(F)C(F)(F)C(F)(F)C(F)(F)C(F)(F)C2(F)C1(F)F` (stereo not given) was tested, and the activation was -7.34% (inactive).
`CN(C)C(=S)SC(=S)N(C)C` was tested, and the Potency was 21.9 µM (active).
`C=C1C(=O)O[C@H]2[C@@H]1CCC(C)=CCC[C@@]1(C)O[C@@H]21` was tested, and the Potency was 19.3 µM (active).
In the case of `CN(C)CC[C@H](c1ccc(Cl)cc1)c1ccccn1`, the activation is reported as 26.7% (inactive).
In the case of `COc1cc(N)c(Cl)cc1C(=O)NC1CCN(CCCOc2ccc(F)cc2)CC1OC` (stereo not given), the activation is reported as 13% (inactive).
In the case of `Cc1ccc(C(=O)NCCCCCC(=O)Nc2ccccc2N)cc1`, the activation is reported as 11.2% (inactive).
For `CC[C@]12C=CCN3CC[C@@]4(c5cc([C@@]6(C(=O)OC)C[C@H]7C[C@@H](C(C)(F)F)CN(Cc8c6[nH]c6ccccc86)C7)c(OC)cc5N(C)[C@H]4[C@@](O)(C(=O)OC)[C@H]1OC(C)=O)[C@@H]32`, the activation was -7.99% (inactive).
For `CCOC(=O)[C@H](CCc1ccccc1)N[C@@H](C)C(=O)N1Cc2ccccc2C[C@H]1C(=O)O`, the activation was 17.6% (inactive).
